{"source": "the supplement of paper PMC8728848", "binders": {"B1": {"name": "Mincle (Bos taurus) (protein)", "chain": "MNSSTSPASQTERRCFSFQLFSWAIAGTSILLLSACFITRCVVTYSIFQLCDEKKFQPPGDSMELSCYNDGSGSVKNCCPLKWFHFQSSCYLFSPDTMSWRASLKNCSSMGAHLVVINTQEEQEFLYYTKPRKKEFYIGLTDQVTEGQWQWVDGTPFTKSLSFWDAGEPNNLVIVEDCATIRDSSNPRQNWNDVPCFFNMFRVCEMPERKI"}}, "test_in_all_cases": "glycan array binding signal (z-score within array); higher = stronger binding", "conditions_in_all_cases": "glycan notation: IUPAC condensed, linker removed", "key": {"Fuc(a1-2)Gal": {"molecular_target": "Fuc(a1-2)Gal", "procedure,_shortened": "(§1)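 The binding signal is a Z-score computed within each array and averaged over linkers. Arrays of the same protein sequence at different concentrations or buffers were also averaged together. Data originate from 3228 arrays in the Consortium for Functional Glycomics database, kept only where the protein sequence was available.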"}, "[1]": {"molecular_target": "Fuc(a1-2)Gal(b1-4)GlcNAc(b1-2)Man(a1-3)[Fuc(a1-2)Gal(b1-4)GlcNAc(b1-2)Man(a1-6)]Man(b1-4)GlcNAc(b1-4)GlcNAc", "procedure,_shortened": "as §1"}, "[2]": {"molecular_target": "Fuc(a1-2)Gal(b1-4)GlcNAc(b1-6)GalNAc", "procedure,_shortened": "as §1"}, "[3]": {"molecular_target": "Fuc(a1-2)Gal(b1-4)[Fuc(a1-3)]GlcNAc(b1-3)[Neu5Ac(a2-6)Gal(b1-4)GlcNAc(b1-6)]Gal(b1-4)Glc", "procedure,_shortened": "as §1"}, "Fuc(a1-2)[Gal(a1-3)]Gal": {"molecular_target": "Fuc(a1-2)[Gal(a1-3)]Gal", "procedure,_shortened": "as §1"}, "[4]": {"molecular_target": "Fuc(a1-2)[Gal(a1-3)]Gal(b1-4)GlcNAc(b1-2)Man(a1-3)[Fuc(a1-2)[Gal(a1-3)]Gal(b1-4)GlcNAc(b1-2)Man(a1-6)]Man(b1-4)GlcNAc(b1-4)[Fuc(a1-6)]GlcNAc", "procedure,_shortened": "as §1"}, "[5]": {"molecular_target": "Fuc(a1-2)[GalNAc(a1-3)]Gal(b1-3)GalNAc(b1-3)Gal(a1-4)Gal(b1-4)Glc", "procedure,_shortened": "as §1"}, "[6]": {"molecular_target": "Fuc(a1-2)[GalNAc(a1-3)]Gal(b1-3)GlcNAc(b1-2)Man(a1-3)[Fuc(a1-2)[GalNAc(a1-3)]Gal(b1-3)GlcNAc(b1-2)Man(a1-6)]Man(b1-4)GlcNAc(b1-4)[Fuc(a1-6)]GlcNAc", "procedure,_shortened": "as §1"}, "[7]": {"molecular_target": "Fuc(a1-2)[GalNAc(a1-3)]Gal(b1-4)GlcNAc(b1-2)Man(a1-3)[Fuc(a1-2)[GalNAc(a1-3)]Gal(b1-4)GlcNAc(b1-2)Man(a1-6)]Man(b1-4)GlcNAc(b1-4)GlcNAc", "procedure,_shortened": "as §1"}, "[8]": {"molecular_target": "Fuc(a1-3)[Gal(b1-4)]Glc6S", "procedure,_shortened": "as §1"}, "[9]": {"molecular_target": "Fuc(a1-3)[Gal3S(b1-4)]GlcNAc6S", "procedure,_shortened": "as §1"}, "[10]": {"molecular_target": "Gal(a1-3)Gal(b1-3)GlcNAc(b1-3)GalNAc", "procedure,_shortened": "as §1"}, "[11]": {"molecular_target": "Gal(a1-3)Gal(b1-3)[Fuc(a1-4)]GlcNAc(b1-2)Man(a1-3)[Gal(a1-3)Gal(b1-3)[Fuc(a1-4)]GlcNAc(b1-2)Man(a1-6)]Man(b1-4)GlcNAc(b1-4)GlcNAc", "procedure,_shortened": "as §1"}, "Gal(a1-3)Gal(b1-4)Glc": {"molecular_target": "Gal(a1-3)Gal(b1-4)Glc", "procedure,_shortened": "as §1"}, "[12]": {"molecular_target": "Gal(a1-3)Gal(b1-4)GlcNAc(b1-3)GalNAc", "procedure,_shortened": "as §1"}, "[13]": {"molecular_target": "Gal(a1-3)Gal(b1-4)[Fuc(a1-3)]GlcNAc", "procedure,_shortened": "as §1"}, "Gal(a1-4)Gal(b1-4)Glc": {"molecular_target": "Gal(a1-4)Gal(b1-4)Glc", "procedure,_shortened": "as §1"}, "[14]": {"molecular_target": "Gal(a1-4)Gal(b1-4)GlcNAc(b1-2)Man(a1-3)[Gal(a1-4)Gal(b1-4)GlcNAc(b1-2)Man(a1-6)]Man(b1-4)GlcNAc(b1-4)GlcNAc", "procedure,_shortened": "as §1"}, "[15]": {"molecular_target": "Gal(a1-4)Gal(b1-4)GlcNAc(b1-3)Gal(b1-4)Glc", "procedure,_shortened": "as §1"}, "Gal(b1-3)Gal(b1-4)GlcNAc": {"molecular_target": "Gal(b1-3)Gal(b1-4)GlcNAc", "procedure,_shortened": "as §1"}, "Gal(b1-3)GalNAc": {"molecular_target": "Gal(b1-3)GalNAc", "procedure,_shortened": "as §1"}, "[16]": {"molecular_target": "Gal(b1-3)GlcNAc(b1-3)Gal(b1-4)GlcNAc(b1-2)Man(a1-3)[Gal(b1-3)GlcNAc(b1-3)Gal(b1-4)GlcNAc(b1-2)Man(a1-6)]Man(b1-4)GlcNAc(b1-4)GlcNAc", "procedure,_shortened": "as §1"}, "Gal(b1-3)GlcNAc6S": {"molecular_target": "Gal(b1-3)GlcNAc6S", "procedure,_shortened": "as §1"}, "[17]": {"molecular_target": "Gal(b1-3)[Fuc(a1-4)]GlcNAc(b1-2)Man", "procedure,_shortened": "as §1"}, "Gal(b1-4)Glc6S": {"molecular_target": "Gal(b1-4)Glc6S", "procedure,_shortened": "as §1"}, "Gal(b1-4)GlcNAc": {"molecular_target": "Gal(b1-4)GlcNAc", "procedure,_shortened": "as §1"}, "[18]": {"molecular_target": "Gal(b1-4)GlcNAc(b1-2)[Gal(b1-4)GlcNAc(b1-6)]Man(a1-6)[Gal(b1-4)GlcNAc(b1-2)Man(a1-3)]Man(b1-4)GlcNAc(b1-4)GlcNAc", "procedure,_shortened": "as §1"}, "[19]": {"molecular_target": "Gal(b1-4)GlcNAc(b1-3)Gal(b1-4)GlcNAc(b1-2)Man(a1-3)[Gal(b1-4)GlcNAc(b1-3)Gal(b1-4)GlcNAc(b1-2)Man(a1-6)]Man(b1-4)GlcNAc(b1-4)[Fuc(a1-6)]GlcNAc", "procedure,_shortened": "as §1"}, "[20]": {"molecular_target": "Gal(b1-4)GlcNAc(b1-3)Gal(b1-4)GlcNAc(b1-3)Gal(b1-4)GlcNAc(b1-3)Gal(b1-4)GlcNAc(b1-3)Gal(b1-4)GlcNAc(b1-3)Gal(b1-4)GlcNAc(b1-2)Man(a1-3)[Gal(b1-4)GlcNAc(b1-3)Gal(b1-4)GlcNAc(b1-3)Gal(b1-4)GlcNAc(b1-3)Gal(b1-4)GlcNAc(b1-3)Gal(b1-4)GlcNAc(b1-3)Gal(b1-4)GlcNAc(b1-2)Man(a1-6)]Man(b1-4)GlcNAc(b1-4)GlcNAc", "procedure,_shortened": "as §1"}, "[21]": {"molecular_target": "Gal(b1-4)GlcNAc(b1-3)[Gal(b1-4)GlcNAc(b1-6)]Gal(b1-4)GlcNAc", "procedure,_shortened": "as §1"}}, "note": "The full list was thinned out, with the strongest signals kept by preference."}
{"binder": "B1", "values": [{"measurement": "glycan array binding signal (z-score)", "setting": "Fuc(a1-2)Gal", "value": 3.49}, {"measurement": "glycan array binding signal (z-score)", "setting": "[1]", "value": 1.4}, {"measurement": "glycan array binding signal (z-score)", "setting": "[2]", "value": -0.168}, {"measurement": "glycan array binding signal (z-score)", "setting": "[3]", "value": -0.411}, {"measurement": "glycan array binding signal (z-score)", "setting": "Fuc(a1-2)[Gal(a1-3)]Gal", "value": -0.737}, {"measurement": "glycan array binding signal (z-score)", "setting": "[4]", "value": -0.601}, {"measurement": "glycan array binding signal (z-score)", "setting": "[5]", "value": -0.374}, {"measurement": "glycan array binding signal (z-score)", "setting": "[6]", "value": 0.364}, {"measurement": "glycan array binding signal (z-score)", "setting": "[7]", "value": 0.419}, {"measurement": "glycan array binding signal (z-score)", "setting": "[8]", "value": -0.342}, {"measurement": "glycan array binding signal (z-score)", "setting": "[9]", "value": -0.116}, {"measurement": "glycan array binding signal (z-score)", "setting": "[10]", "value": 0.019}, {"measurement": "glycan array binding signal (z-score)", "setting": "[11]", "value": 1.26}, {"measurement": "glycan array binding signal (z-score)", "setting": "Gal(a1-3)Gal(b1-4)Glc", "value": 0.058}, {"measurement": "glycan array binding signal (z-score)", "setting": "[12]", "value": -0.713}, {"measurement": "glycan array binding signal (z-score)", "setting": "[13]", "value": -0.559}, {"measurement": "glycan array binding signal (z-score)", "setting": "Gal(a1-4)Gal(b1-4)Glc", "value": -0.565}, {"measurement": "glycan array binding signal (z-score)", "setting": "[14]", "value": 0.919}, {"measurement": "glycan array binding signal (z-score)", "setting": "[15]", "value": -0.763}, {"measurement": "glycan array binding signal (z-score)", "setting": "Gal(b1-3)Gal(b1-4)GlcNAc", "value": -0.462}, {"measurement": "glycan array binding signal (z-score)", "setting": "Gal(b1-3)GalNAc", "value": -0.37}, {"measurement": "glycan array binding signal (z-score)", "setting": "[16]", "value": 0.271}, {"measurement": "glycan array binding signal (z-score)", "setting": "Gal(b1-3)GlcNAc6S", "value": -0.773}, {"measurement": "glycan array binding signal (z-score)", "setting": "[17]", "value": 1.34}, {"measurement": "glycan array binding signal (z-score)", "setting": "Gal(b1-4)Glc6S", "value": 0.6}, {"measurement": "glycan array binding signal (z-score)", "setting": "Gal(b1-4)GlcNAc", "value": -0.249}, {"measurement": "glycan array binding signal (z-score)", "setting": "[18]", "value": -0.55}, {"measurement": "glycan array binding signal (z-score)", "setting": "[19]", "value": 1.11}, {"measurement": "glycan array binding signal (z-score)", "setting": "[20]", "value": 0.667}, {"measurement": "glycan array binding signal (z-score)", "setting": "[21]", "value": -1.01}]}
